PubChem BioAssay AID368 (University of Pittsburgh Molecular Library Screening Center, 2006)
In all, about 65,000 compounds went through this assay and about 85 (0.1%) were called active. This excerpt belongs to a sample that is enriched for actives. Unmarked numbers belong to inactive results. Rule as the data show it: active = inhibition above about 50%; inactive = the rest.

Biological target: M-phase inducer phosphatase 2 (Homo sapiens) (UniProt P30305)
Assay: inhibitors of Cdc25B phosphatase catalytic domain, primary screen, biochemical, OMFP fluorescence (AID 368)
Conditions: recombinant Cdc25B, OMFP fluorescence Ex485/Em525; hits give high values;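 compounds tested at 10 µM final in the well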

M-phase inducer phosphatase 2 (Homo sapiens), sequence (P30305 whole entry, looked up, the tested form may be a part): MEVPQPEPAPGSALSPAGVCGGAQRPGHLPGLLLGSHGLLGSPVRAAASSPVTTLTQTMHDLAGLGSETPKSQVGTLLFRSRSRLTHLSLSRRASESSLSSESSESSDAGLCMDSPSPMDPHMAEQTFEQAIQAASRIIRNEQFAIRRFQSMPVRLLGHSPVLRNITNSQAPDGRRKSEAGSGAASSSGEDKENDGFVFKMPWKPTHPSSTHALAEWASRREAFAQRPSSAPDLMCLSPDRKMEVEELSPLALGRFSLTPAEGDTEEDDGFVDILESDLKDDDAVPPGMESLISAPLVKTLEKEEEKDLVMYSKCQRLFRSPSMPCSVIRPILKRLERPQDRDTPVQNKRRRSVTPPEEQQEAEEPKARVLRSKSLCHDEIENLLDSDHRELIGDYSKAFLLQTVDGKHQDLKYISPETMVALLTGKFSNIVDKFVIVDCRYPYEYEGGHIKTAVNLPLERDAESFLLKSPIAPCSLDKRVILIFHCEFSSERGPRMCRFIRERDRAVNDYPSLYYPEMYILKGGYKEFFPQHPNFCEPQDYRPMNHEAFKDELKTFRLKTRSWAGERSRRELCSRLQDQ

Compound	inhibition
CCOc1ccccc1N(CC(=O)NC1CCCCC1)C(=O)CCCC(=O)Nc1ccccn1	-10.5%
O=C1CCCc2c1[nH]c1ccc(Br)cc21	5.28%
FC(F)(F)c1nnc2sc(-c3ccco3)nn12	6.19%
COc1ccc(Cl)cc1NC(=O)c1oc(C)nc1C	-1.12%
Clc1ccccc1CSc1nnc(-c2ccco2)c(-c2ccco2)n1	-25.9%
Cc1csc(NC(=O)NC2(C(F)(F)F)Oc3ccccc3O2)n1	-7.31%
CCN1C(=O)C(C(=O)NC(C)c2ccccc2)C2CC1(C)Oc1ccccc12 (stereo unspecified)	-6.65%
CCCCc1cc(=O)oc2cc(C)cc(OCc3nn[nH]n3)c12	-4.64%
CCn1c(NCCc2ccc(OC)c(OC)c2)nc2c1c(=O)n(C)c(=O)n2C	7.88%
CC1CN(c2cc(=O)n(Cc3ccc(F)cc3)c(=O)[nH]2)CC(C)O1 (stereo unspecified)	-7.48%
Cc1ccc(N)cc1-n1c(C)ccc1C	1.36%
c1nnc2c3c4c(sc3ncn12)CCC4	0.998%
c1ccc2c(NCC3CCCO3)nc(-c3ccncc3)nc2c1 (stereo unspecified)	1.5%
C=CCn1c(=N)n(CC(O)COc2ccc(OC)cc2)c2ccccc21 (stereo unspecified)	0.106%
CCCN(CCC)C(=O)C1c2ccccc2Oc2ccccc21	-5.87%
CC1CCCCC1NC(=O)CSc1nnc(N)s1 (stereo unspecified)	-11.7%
CC(=O)N1CCN(C(=O)Nc2cccc(C(F)(F)F)c2)CC1	-11.9%
O/N=C(\c1ccc2c(c1)OCCO2)C1CCCCC1	-1.56%
CCCN1CCN(CCCNC(=O)CN2C(=O)COc3ccccc32)CC1	-2.33%
O=C(CC(NS(=O)(=O)c1ccc(Cl)cc1)c1ccco1)NC1CCCC1 (stereo unspecified)	-20.3%
CS(=O)(=O)N(Cc1nc2sc3c(c2c(=O)[nH]1)CCCC3)C1CCCCC1	-20%

Compound	inhibition
O=C(O)[C@@H]1CCCN1c1ncnc2sc3c(c12)CCC3	1.46%
CCOc1ccc(C(=O)Nc2cc(OC)ccc2OC)cc1	-1.04%
CCOC(=O)CNC(=O)CN1C(=O)CCSc2ccccc21	-0.999%
COCCNC(=O)C(c1ccc(C)o1)N(Cc1cccs1)C(=O)c1snc(C(N)=O)c1N (stereo unspecified)	-5.11%
CC1(C)CC(=O)C=C(NCCCNC2CCCCC2)C1	-12.2%
CC(Nc1nc(N2CCCC2)nc2ccccc12)c1ccccc1 (stereo unspecified)	-6.08%
O=C1c2ccccc2C(=O)N1CCc1nn[nH]n1	2.01%
COc1cccc(N(CC(=O)Nc2cccc(F)c2)S(C)(=O)=O)c1	-4.86%
O=S(=O)(/C=C/c1ccccc1)NCCc1ccccn1	102% (active)
Cc1cccc(OCc2nnc(SCc3nc4cc(C(F)(F)F)ccc4c(=O)[nH]3)o2)c1	4.99%
Cc1ccnc(N2CCCC(C(=O)Nc3cc(F)ccc3C)C2)n1 (stereo unspecified)	12.7%
CCOc1cc(NC(=O)c2ccco2)c(OCC)cc1NC(=O)COc1ccccc1	2.37%
COC(=O)c1ccc(NC(=O)CN(c2ccc(C)cc2)S(=O)(=O)c2c(C)n[nH]c2C)cc1	5.5%
O=S(=O)(c1cccc(-c2nnc(SC(F)F)n2-c2ccccc2)c1)N1CCCCC1	10.3%
O=C(O)CC(Cn1cnnn1)c1ccccc1 (stereo unspecified)	-6.9%
Cn1c(=O)c2c(nc(SCC(=O)Nc3ccccc3N3CCCCC3)n2C)n(C)c1=O	-12.6%
Cc1cc(=O)oc(C)c1C(=O)NC1CC(C)(C)NC(C)(C)C1	-30.7%
Cc1ccc2c(C(=O)CN3CCCC3)c(C)[nH]c2c1	-0.2%
CC(C)OC(=O)c1sc2nc3c(cc2c1N)C(=O)CCC3	15.7%
O=C(NC1=NCCS1)c1ccc(Cl)s1	1.03%
CC(=O)Nc1ccc(NS(=O)(=O)c2cc(C)sc2C)cc1	7.75%

Compound	inhibition
CCCc1nc(N)nc2c1C(=O)CC(C)(C)C2	-1.09%
Fc1cc(F)c2nc(N3CCOCC3)sc2c1	0.504%
Cc1ccc(S(=O)(=O)N2C3C=CC(C3)C2C(=O)O)cc1 (stereo unspecified)	-0.599%
NC(=O)CSC1=Nc2ccccc2C2=NC(CCC(=O)NCc3ccc(F)cc3)C(=O)N12 (stereo unspecified)	-3.7%
CCC1SC2=NCCN2C1(O)c1ccc(Cl)cc1 (stereo unspecified)	1.15%
CCOC(=O)N1CCN(CC(=O)c2c(C)[nH]c3ccccc23)CC1	60% (active)
Cc1nnc(SCC(=O)NCCOc2ccc(Cl)cc2)n1-c1ccccc1	-10.1%
CCCOc1ccc(C2C(C(=O)c3ccc(C)o3)=C(O)C(=O)N2CCCn2ccnc2)cc1 (stereo unspecified)	-1.79%
CCOC(=O)c1c(NC(=O)c2cccs2)sc(C)c1C	-1.19%
CCOc1cc(N2CCOCC2)c(OCC)cc1NC(=O)COc1cccc2cccnc12	-6.8%
Cc1occc1C(=O)Nc1cccc(Cn2cccn2)c1	-8.98%
O=C(O)CSC(NC(=O)c1cccnc1)(C(F)(F)F)C(F)(F)F	-2.28%
COc1ccc(N2C(=O)CN=C2Nc2cccc(C)c2C)cc1OC	-17.1%
CCCc1cc(=O)oc2c(C)c(O)c(CN3CCCCC3)cc12	-7.47%
CC1CN(C2CCN(C(=O)COc3ccccc3)CC2)CC(C)O1 (stereo unspecified)	-13.1%
CCOC(=O)c1c(C)nc(-c2ccccc2)nc1NC(=O)C(C)C	-5.5%
CC(NC(=O)Nc1ccccc1)c1ccccc1 (stereo unspecified)	-11.4%
O=C(Nc1ccc(F)cc1)c1cccnc1N1CCOCC1	0.374%
COc1ccc(C(=O)N2CCC(C(=O)Nc3cccc(C)c3)CC2)cc1OC	-5.03%
